Measured values from PubChem BioAssay (NCI).
This is part of a sample that, as a whole, favours compounds with a hit. Of some 83,000 tested, about 20% had one in any assay.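 Cells were grown in 96-well plates and exposed to the test compound at a single concentration for 48 hours; results are reported as percent growth, with values below 10 considered active.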 Unmarked numbers belong to inactive results. Active and inactive are the calls of the source.

These compounds were tested on HL-60(TB) leukemia (assay: NCI-60 one-dose screen, 48 h (100 = growth as untreated, 0 = no growth, -100 = all killed)). Conditions: 10 µM unless noted.

SMILES	growth
CC1(C)C(=O)/C(=C\c2ccc(C(F)(F)F)cc2)C[C@]2(C)[C@H]3CC[C@@H]4[C@H]5[C@H](C(=O)/C=C/c6ccc(C(F)(F)F)cc6)CC[C@]5(CO)CC[C@@]4(C)[C@]3(C)CC[C@@H]12	92%
O=C1OC(c2ccc(-c3ccccc3)cc2)=C/C1=C/C=C/c1ccccc1	90.5%
CCNc1ncnc2c1cnn2C1CCCO1 (stereo not given)	92.5%
OCCOSCCO	99.1%
COc1ccc(NC(=O)c2nc(-c3cc(OC)c(OC)c(OC)c3)n(-c3cccc4ccccc34)n2)cc1OC	10%
O=C(Nc1ccc(F)c(Cl)c1)Nc1ccc(Cl)c(Cl)c1	25%
OCCOc1ccc(-c2cc(-c3ccccn3)nc(-c3ccccn3)c2)cc1	-36.1% (active)
C=CCn1c(SCC(=O)Nc2ccc(C(=O)/C=C/c3ccc(Cl)cc3)cc2)nnc1-c1cc(OC)c(OC)c(OC)c1	97.7%
Cc1ccccc1N=C(N)Nc1ccccc1C (tested in a mixture with another compound)	-25% (active)
COc1ccc(-c2csc(NC(=O)c3cc(O)c(O)c(O)c3)n2)cc1	62.4%
Oc1ccc(Nc2nccc(-c3ccc4ccccc4c3)n2)cc1	7.93% (active)
Cc1cc(C#Cc2ccc(C(C)(C)C)cc2)ccc1-n1c(/C=C/c2c(Cl)cccc2Cl)nc2ccccc2c1=O	99.6%
CCCCCCCCCc1ccc(OC(C)=O)cc1	108%
O=CN1N=C(c2ccc3c(c2)OCO3)CC1c1cccc(Nc2ccnc3cc(C(F)(F)F)ccc23)c1 (stereo not given)	72.8%
CSc1nc(-c2cc3ccccc3o2)cc(-c2ccc(Cl)cc2)c1C#N	126%
Cc1cc(N2CCOCC2)nc(N[C@@H]2CCC[C@H](Nc3ccnc4cc(Cl)ccc34)C2)n1	-69.5% (active)
CSc1ncccc1C(=O)OCC(=O)Nc1oc(C)c2c(C)n[nH]c(=O)c12	98.2%
c1ccc(C(=NNc2nc3ccccc3o2)c2ccccn2)nc1	-11.8% (active)
COc1cccc(-c2nn(-c3ccccc3)cc2-c2ccnc(-c3cccnc3)c2)c1	56.8%
O=C1CCC(=O)N1Cc1ccccc1	102%

SMILES	growth
CCOC(=O)n1cc(-c2nonc2-c2cn(C)c3ccc(OC)cc23)c2cc(F)ccc21	99.7%
CS(=O)(=O)c1nsc(N)n1	105%
NC(=NCCCOc1ccc(Cl)cc1)Nc1ccc(C(F)(F)F)cc1	94.4%
COc1cc(-c2nc(-c3nnc(-c4ccccc4Cl)o3)c3ccccn23)cc(OC)c1OC	67.1%
COc1ccc(-c2nc3sccn3c2-c2cc(-c3cc(OC)c(OC)c(OC)c3)on2)cc1	23.5%
CSc1nc2ccccc2cc1/C=[N+](\[O-])c1ccccc1	-13.4% (active)
CCCCCCCCCc1cc(CN2CCCCC2)c(O)c(CN2CCCCC2)c1	60.7%
CCCCCCOc1ccc(/C=C/C(=O)c2ccc(B(O)O)cc2)cc1	18.5%
O=C(CC(=O)c1cccc(Cl)c1)c1cccc(Cl)c1	4.17% (active)
Cc1nc2sc(C(=O)Nc3ccccc3)c(N)c2cc1C(O)c1ccccc1 (stereo not given)	-54% (active)
CCCCCCC/C(=N\N=C(N)N)c1ccc(O)cc1	6.11% (active)
CCCCCCCCCCCCNc1ncnc2[nH]ncc12	74.4%
CN(C)c1ccc(C2Nc3ccccc3-n3cccc32)cc1 (stereo not given)	123%
O=C(Nc1ccc(NC(=O)c2cc(=O)[nH]c3ccccc23)cc1)Nc1cccc(Cl)c1	78.7%
O=C1/C(=C/c2ccc(O)cc2)COc2ccc(O)cc21	96.2%
COc1cccc(NC(=O)c2sc3nc4c(cc3c2N)C(O)CCC4)c1 (stereo not given)	-16.8% (active)
C=C1C(=O)O[C@H]2[C@H]1CC/C(COC(=O)CCCC(=O)OC/C1=C/CC[C@@]3(C)O[C@H]3[C@H]3OC(=O)C(=C)[C@@H]3CC1)=C\CC[C@@]1(C)O[C@@H]21	-41.8% (active)
COc1ccc(/C=C2/C(=O)ON=C2C)cc1	103%
CCC(=C(c1ccc(OCCCN(C)C)cc1)c1ccc(OCCCN(C)C)cc1)c1ccc(Cl)cc1	-55.3% (active)
O=C(CCN1CCCC1)Nc1ccc2c(Nc3ccc(F)cc3)c3ccccc3nc2c1	-54.9% (active)
